The structures appear in SMILES notation. Activity calls are given as the source filed them. Unless noted, how the calls were made is not given here.

In assay [1] the test system is Wnt5a (protein binding on small-molecule microarray). Briefly: Wnt5a binders on small-molecule microarray, primary screen, biophysical, 635/667 nm fluorescence (AID 1142).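 Further: fluorescence read at 667 nm with signal to noise per printed feature.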 Particulars: 635 nm fluorescence, higher = more signal.
Assay [2] is described as follows: cell viability in Huh7 cells, primary screen, cytotoxicity control for HCV replication inhibitor project, CellTiter-Glo luminescence, basal, 48 h (AID 1143).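 Further: Huh7 hepatoma cells carrying a hepatitis C replication reporter with no stimulus; test concentration not given here.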 Particulars: Huh7 HCV replicon, higher = more signal, called active from +8 up or from −8 down. A general note: ATP-based viability assays read luminescence as a measure of living cells.
Assay [3] in a line: P. aeruginosa biofilm formation inhibitors, primary screen, PAO1 strain, BacTiter-Glo luminescence, LB-PBS (AID 1144). The settings on record: 12 h, higher = more signal.
Assay [4] is described as follows: CREB reporter modulators without forskolin, primary screen, cell-based, PC12, CRE-LacZ reporter, unstimulated (AID 1145). Particulars: no forskolin, luminescence, 4.5 h, higher = more signal, called active from +8 up or from −8 down.
Assay [5] in a line: CREB reporter modulators under forskolin, primary screen, cell-based, PC12, CRE-LacZ reporter, forskolin-stimulated (AID 1146).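 Further: PC12 cells with 6xCRE LacZ reporter stimulated by forskolin 10 µM; beta-galactosidase reporter signal reflecting CREB driven transcription.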 The settings on record: luminescence, 4.5 h, higher = more signal, called active from +8 up or from −8 down.
In assay [6] the target is Streptavidin (Streptomyces avidinii) (UniProt P22629). Briefly: streptavidin binders on small-molecule microarray, primary screen, artefact control for SMM compound annotation, biophysical, 635/667 nm fluorescence (AID 1147).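 Further: signal reflects streptavidin binding to arrayed compounds as a control protein.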 The settings on record: streptavidin binding, higher = more signal.
Assay [7] can be described thus: small-molecule binders of probe aInhba, primary screen, biochemical, small-molecule microarray, 635/667 nm fluorescence (AID 1148).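 Further: score merges 667nm spot fluorescence with signal-to-noise for antibody binding to printed compounds.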 Particulars: higher = more signal.
Assay [8] addresses Torsin-1A (Homo sapiens) (UniProt O14656). The assay can be described thus: torsin A binders from cell lysate, primary screen, small-molecule microarray, wild-type, 635/667 nm (AID 1149). The settings on record: COS7 hTOR1A-WT lysate, 635 nm fluorescence, higher = more signal.
Assay [9] shares this target. The assay can be described thus: small-molecule binders of mutant TOR1A in lysate, primary screen, cell lysate, small-molecule microarray, COS7 lysate, 635/667 nm fluorescence (AID 1150).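 Further: score pools 667 nm emission and signal to noise measuring lysate protein binding.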 The settings on record: COS7 hTOR1A mutant lysate, 635 nm fluorescence, higher = more signal.
For assay [10], the system named is Sonic hedgehog protein (Shh). Briefly: small-molecule binders of Shh protein, primary screen, biochemical, small-molecule microarray, 635/667 nm fluorescence (AID 1151).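 Further: Shh protein binding to compounds spotted on small-molecule microarray slides; score combines spot fluorescence intensity with signal-to-noise across triplicate slides.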 Particulars: small-molecule microarray binding, 635 nm fluorescence; higher = more signal.
Assay [11] is described as follows: E. coli DRC41 culture turbidity changes, primary screen, E. coli filamentation inducer project, strain DRC41, OD650, 48 h (AID 1152).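 Further: E. coli MC1000 strain DRC41 lacking acrAB efflux pump and sulA.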 Particulars: E. coli DRC41 (acrAB sulA), higher = more signal, called active from +8 up or from −8 down.
Assay [12] is described as follows: small-molecule binders of probe aLefty1, primary screen, biochemical, small-molecule microarray, 635/667 nm fluorescence (AID 1153).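 Further: score merges spot fluorescence with signal-to-noise ratio from the scanned slide images.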 The settings on record: higher = more signal.
Assay [13] can be described thus: PSAC antagonists in infected red cells, primary screen, cell-based, P. falciparum Indochina, OD700, 1 h (AID 1154). Particulars: P. falciparum Indochina infected RBC osmotic lysis, higher = more signal, called active from +8 up or from −8 down.
Assay [14] in a line: PSAC antagonists in infected red cells, primary screen, cell-based, P. falciparum Indochina, OD700, 2 h (AID 1155).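 Further: lysis reports solute entry through the parasite surface anion channel PSAC; channel blockers reduce lysis of infected cells.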 The settings on record: P. falciparum Indochina infected erythrocytes, osmotic lysis OD700; higher = more signal, called active from +8 up or from −8 down.
Assay [15] can be described thus: osmotic lysis modulators in infected erythrocytes, primary screen, PSAC antagonist project, cell-based, P. falciparum Indochina, OD700, 3 h (AID 1156). Particulars: higher = more signal, called active from +8 up or from −8 down.
The nature of assay [16]: PSAC antagonists in infected red cells, primary screen, cell-based, P. falciparum Indochina, OD700, 18 h (AID 1157). The settings on record: P. falciparum Indochina infected erythrocytes, osmotic lysis OD700, 18 h; higher = more signal, called active from +8 up or from −8 down.
A short description of assay [17]: modulators of S6 phosphorylation in cells, primary screen, cell-based, A549, cytoblot, luminescence, serum-stimulated (AID 1158).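 Further: serum-stimulated A549 lung adenocarcinoma cells; signal is phosphorylated S6 detected by cytoblot immunostaining with HRP secondary.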 Particulars: A549 phospho-S6 cytoblot, 5 h, higher = more signal.
Assay [18] deals with NADPH oxidase 2 (Homo sapiens) (UniProt P04839). The assay can be described thus: NOX2-dependent H2O2 signal modulators, primary screen, NOX inhibitor project, cell-based, HEK293-NOX2, PMA-stimulated, Amplex Red fluorescence (AID 1159). Further: test concentration not given here. The settings on record: 45 min, higher = more signal, called active from +8 up or from −8 down.
Assay [19] addresses NADPH oxidase 4 (Homo sapiens) (UniProt Q9NPH5). The assay can be described thus: NOX4-dependent H2O2 signal modulators, primary screen, NOX inhibitor project, cell-based, HEK293-NOX4, tetracycline-induced, Amplex Red fluorescence (AID 1160). The settings on record: 45 min, higher = more signal, called active from +8 up or from −8 down.
Assay [20] has as its target NADPH oxidase 5 (Homo sapiens) (UniProt Q96PH1). The assay can be described thus: NOX5-dependent H2O2 signal modulators, primary screen, NOX inhibitor project, cell-based, HEK293-NOX5, Amplex Red fluorescence (AID 1161). Particulars: HEK293-NOX5, ionomycin, 45 min, higher = more signal.

Chain of NADPH oxidase 4 (Homo sapiens) (Q9NPH5 whole entry, looked up): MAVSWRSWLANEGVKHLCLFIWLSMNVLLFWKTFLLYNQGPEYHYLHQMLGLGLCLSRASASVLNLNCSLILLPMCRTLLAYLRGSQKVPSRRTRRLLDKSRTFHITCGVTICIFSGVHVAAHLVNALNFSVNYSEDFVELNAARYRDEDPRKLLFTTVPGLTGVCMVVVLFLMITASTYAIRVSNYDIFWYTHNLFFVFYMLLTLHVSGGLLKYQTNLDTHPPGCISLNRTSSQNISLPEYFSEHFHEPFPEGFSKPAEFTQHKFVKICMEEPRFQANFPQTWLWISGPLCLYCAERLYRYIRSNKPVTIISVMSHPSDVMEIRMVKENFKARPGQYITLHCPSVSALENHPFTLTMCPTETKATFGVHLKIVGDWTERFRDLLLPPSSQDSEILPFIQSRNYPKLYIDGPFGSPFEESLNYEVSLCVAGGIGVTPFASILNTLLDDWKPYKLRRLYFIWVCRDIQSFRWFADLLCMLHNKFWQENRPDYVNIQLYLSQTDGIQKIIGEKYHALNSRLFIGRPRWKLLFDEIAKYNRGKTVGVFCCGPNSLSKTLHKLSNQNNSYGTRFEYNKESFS
Chain of Torsin-1A (Homo sapiens) (O14656 whole entry, looked up): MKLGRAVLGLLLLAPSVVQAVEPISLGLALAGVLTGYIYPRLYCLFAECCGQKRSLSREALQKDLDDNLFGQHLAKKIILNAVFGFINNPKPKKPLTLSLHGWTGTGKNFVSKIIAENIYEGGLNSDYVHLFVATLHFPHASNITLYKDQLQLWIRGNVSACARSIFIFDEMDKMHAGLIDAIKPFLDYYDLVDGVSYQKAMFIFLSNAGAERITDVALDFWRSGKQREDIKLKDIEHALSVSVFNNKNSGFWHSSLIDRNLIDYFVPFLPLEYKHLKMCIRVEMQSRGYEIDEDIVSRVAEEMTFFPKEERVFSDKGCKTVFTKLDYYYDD
Chain of Streptavidin (Streptomyces avidinii) (P22629 whole entry, looked up): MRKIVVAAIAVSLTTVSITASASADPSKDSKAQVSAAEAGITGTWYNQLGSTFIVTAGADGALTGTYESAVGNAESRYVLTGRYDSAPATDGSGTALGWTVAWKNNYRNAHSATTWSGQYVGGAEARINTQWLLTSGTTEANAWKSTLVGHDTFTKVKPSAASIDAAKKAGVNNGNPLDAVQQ
Chain of NADPH oxidase 2 (Homo sapiens) (P04839 whole entry, looked up): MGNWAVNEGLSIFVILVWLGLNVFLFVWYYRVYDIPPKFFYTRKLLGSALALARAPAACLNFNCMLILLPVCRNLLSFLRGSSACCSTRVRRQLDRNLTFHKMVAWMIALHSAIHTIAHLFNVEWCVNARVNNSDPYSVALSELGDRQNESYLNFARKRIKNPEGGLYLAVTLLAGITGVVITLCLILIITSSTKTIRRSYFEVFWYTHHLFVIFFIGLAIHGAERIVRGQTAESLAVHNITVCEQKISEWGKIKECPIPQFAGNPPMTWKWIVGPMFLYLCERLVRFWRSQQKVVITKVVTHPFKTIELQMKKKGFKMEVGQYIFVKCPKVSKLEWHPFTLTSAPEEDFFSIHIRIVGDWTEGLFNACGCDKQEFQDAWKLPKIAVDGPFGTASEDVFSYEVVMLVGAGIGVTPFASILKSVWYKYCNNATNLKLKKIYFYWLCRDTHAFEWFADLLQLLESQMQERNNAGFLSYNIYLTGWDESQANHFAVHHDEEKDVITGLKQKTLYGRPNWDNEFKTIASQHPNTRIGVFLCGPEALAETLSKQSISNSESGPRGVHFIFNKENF
Chain of NADPH oxidase 5 (Homo sapiens) (Q96PH1 whole entry, looked up): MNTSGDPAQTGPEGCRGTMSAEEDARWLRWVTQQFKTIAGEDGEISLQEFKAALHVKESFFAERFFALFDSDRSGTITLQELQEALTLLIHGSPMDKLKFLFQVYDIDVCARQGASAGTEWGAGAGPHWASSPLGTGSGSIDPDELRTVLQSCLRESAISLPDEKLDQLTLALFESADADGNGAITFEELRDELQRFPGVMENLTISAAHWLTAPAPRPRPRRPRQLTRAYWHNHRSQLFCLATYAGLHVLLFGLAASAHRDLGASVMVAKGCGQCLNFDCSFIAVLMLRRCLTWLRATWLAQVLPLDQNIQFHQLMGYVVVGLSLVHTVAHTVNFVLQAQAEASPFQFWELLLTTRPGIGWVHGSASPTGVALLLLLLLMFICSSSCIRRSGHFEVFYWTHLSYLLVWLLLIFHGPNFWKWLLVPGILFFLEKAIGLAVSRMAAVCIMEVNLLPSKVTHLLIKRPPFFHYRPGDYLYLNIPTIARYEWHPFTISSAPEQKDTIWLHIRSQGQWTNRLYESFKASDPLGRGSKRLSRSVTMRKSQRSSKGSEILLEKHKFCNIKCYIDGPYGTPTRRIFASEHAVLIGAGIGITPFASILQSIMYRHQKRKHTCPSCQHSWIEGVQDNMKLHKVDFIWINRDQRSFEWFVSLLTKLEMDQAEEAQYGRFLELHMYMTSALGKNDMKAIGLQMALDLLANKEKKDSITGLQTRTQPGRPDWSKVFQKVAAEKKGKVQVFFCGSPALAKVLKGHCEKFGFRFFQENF

Regarding `COC(=O)c1c(CC[C@@H](CO)NC(=O)N[C@@H](C)Cn2cc(-c3ccccn3)nn2)oc(C(C)=O)c1C(=O)OC`, the composite z-score is 0.182 in [1]; -0.893 in assay [6]; 0.154 in [7]; 0.372 with Torsin-1A (Homo sapiens) [8]; 0.591 in the assay with Torsin-1A (Homo sapiens) [9]; 1.74 in [10]. The compound also had a composite z-score in assay [12] of -0.106. The z-score is -2.77 (inactive) in assay [2]; -0.243 (inactive) in assay [3]; 1.21 (inactive) in assay [4]; 0.363 (inactive) in [5]; -0.476 (inactive) in [11]; 1.71 (inactive) in [13]. Also, the z-score in assay [14] is -1.15 (inactive); in assay [15], 0.613 (inactive); in assay [16] it was -1.08 (inactive); in assay [17] it was 0.42; in assay [18], -3.95 (inactive); in [19], -2.23 (inactive). In [20], this compound yielded a z-score of -3.06.
As for `CCOC(=O)C1=C[C@@H](c2ccccc2)N(S(=O)(=O)c2ccc(C)cc2)[C@H]1c1ccc(OC)cc1`, the composite z-score in [1] was 0.943; in assay [6], 0.689; in assay [7], 0.29; with Torsin-1A (Homo sapiens) [8], 0.162; with Torsin-1A (Homo sapiens) [9] it was 0.513; in [10] it was -0.0921. This compound registered a composite z-score in [12] of 1.02. Moreover, the z-score in assay [2] was -2.61 (inactive); in [3], 0.173 (inactive); in [4], -0.275 (inactive); in [5] it was -0.0617 (inactive); in assay [11] it was -1.11 (inactive); in [13], 1.18 (inactive). For the same compound, the z-score is 1.07 (inactive) in [14]; 0.106 (inactive) in [15]; 0.512 (inactive) in [16]; -0.887 in assay [17]; 0.156 (inactive) in assay [18]; 1.02 (inactive) in assay [19]. The z-score in assay [20] is -0.348.
Regarding `[N-]=[N+]=NCc1ccccc1C[C@@]1(C(N)=O)N=C(c2ccc(OCCCO)cc2)O[C@@H]1c1ccccc1`, the composite z-score in assay [1] is -0.182; in [6], 0.559; in [7], 0.144; in the assay with Torsin-1A (Homo sapiens) [8] it was 0.754; with Torsin-1A (Homo sapiens) [9], 1.22; in assay [10] it was -0.671. This compound showed a composite z-score in [12] of 0.408. Besides, the z-score in assay [2] is -3.28 (inactive); in assay [3], 0.103 (inactive); in assay [4], 0.498 (inactive); in assay [5], -0.0576 (inactive); in assay [11] it was -1.25 (inactive); in assay [13] it was 27.2 (active). For the same compound, the z-score in assay [14] is 19.2 (active); in assay [15], 0.354 (inactive); in assay [16] it was 2.58 (inactive); in assay [17], -0.494; in [18], -2.31 (inactive); in assay [19], 0.64 (inactive). This compound returned a z-score in assay [20] of -0.235.
Take `COCCOC(=O)N1C(=O)[C@@]2(c3cc(C#CC4=CCCCC4)ccc31)[C@H](C(=O)Nc1nc3ccccc3s1)[C@H]1C(=O)O[C@H](c3ccccc3)[C@H](c3ccccc3)N1[C@@H]2c1ccc(O)cc1`: the composite z-score in [1] is 0.381; in assay [6], 1.25; in assay [7], -0.0178; with Torsin-1A (Homo sapiens) [8], 1.15; with Torsin-1A (Homo sapiens) [9], 0.358; in assay [10], 2.06. For the same compound, the composite z-score in [12] was found to be 0.103. For the same compound, the z-score in assay [2] is -0.67 (inactive); in assay [3], 0.288 (inactive); in assay [4] it was 0.532 (inactive); in assay [5] it was 0.817 (inactive); in assay [11], -0.61 (inactive); in [13], 0.141 (inactive). Moreover, the z-score in assay [14] is 0.524 (inactive); in [15], -0.0845 (inactive); in assay [16], 1.2 (inactive); in [17], -0.123; in assay [18], 0.843 (inactive); in assay [19], -0.44 (inactive). In addition, the z-score in [20] was 0.759.
In the case of `COc1cc2c(cc1O)C(C1CC1)N(Cc1cccc(OC(F)(F)F)c1)CC2` (stereo not given), the composite z-score in assay [1] is 0.0616; in assay [6], -0.41; in assay [7], -0.285; in the assay with Torsin-1A (Homo sapiens) [8], -0.0876; with Torsin-1A (Homo sapiens) [9], 0.315; in assay [10], 0.908. The compound further returned a composite z-score in assay [12] of -0.105. Moreover, the z-score is -3.88 (inactive) in assay [2]; 0.73 (inactive) in assay [3]; -0.581 (inactive) in assay [4]; 0.0388 (inactive) in [5]; -0.933 (inactive) in [11]; 2.92 (inactive) in assay [13]. The z-score in assay [14] was 0.325 (inactive); in [15], -0.222 (inactive); in [16] it was 0.032 (inactive); in assay [17], -0.759; in assay [18] it was -5.01 (inactive); in assay [19], -2.98 (inactive). In assay [20], the z-score was -4.25.
With `COC(=O)C(CC#Cc1ccc2c(c1)[C@]1(C(=O)N2)[C@H](c2ccc(O)cc2)N2[C@H](c3ccccc3)[C@H](c3ccccc3)OC(=O)[C@H]2[C@@H]1C(=O)NC[C@H](O)c1ccccc1)C(=O)OC`, the composite z-score was 0.0209 in [1]; 0.379 in assay [6]; 0.0769 in assay [7]; -0.207 with Torsin-1A (Homo sapiens) [8]; 0.276 in the assay with Torsin-1A (Homo sapiens) [9]; 1.68 in assay [10]. Further, the composite z-score in assay [12] is -0.0518. Besides, the z-score is -0.075 (inactive) in assay [2]; 0.221 (inactive) in assay [3]; -0.0566 (inactive) in [4]; -0.0638 (inactive) in [5]; -0.994 (inactive) in assay [11]; 1.13 (inactive) in assay [13]. Further, the z-score in assay [14] was 0.353 (inactive); in assay [15], -0.876 (inactive); in assay [16], -0.154 (inactive); in assay [17] it was -0.256; in [18], 1.39 (inactive); in assay [19] it was 0.318 (inactive). The z-score in assay [20] was 1.47.
As to `COc1ccc(CCNC(=O)[C@@H]2c3ccccc3C(=O)N(C3CCCCC3)[C@H]2c2ccc(CO)cc2)cc1`, the composite z-score was 0.378 in assay [1]; -0.11 in assay [6]; -0.0087 in [7]; -0.78 with Torsin-1A (Homo sapiens) [8]; 0.767 in the assay with Torsin-1A (Homo sapiens) [9]; -0.0203 in [10]. In [12], the composite z-score is -0.0149. For the same compound, the z-score in assay [2] was -2.93 (inactive); in assay [3] it was -0.0661 (inactive); in assay [4] it was -0.295 (inactive); in assay [5], -0.582 (inactive); in [11], -0.71 (inactive); in assay [13] it was 2.58 (inactive). Further, the z-score in [14] is 0.163 (inactive); in [15] it was 1.71 (inactive); in assay [16] it was 0.0567 (inactive); in [17] it was 0.491; in assay [18], -0.415 (inactive); in assay [19], -0.546 (inactive). In assay [20], this compound showed a z-score of -2.31.
For the compound `CCCC=C(CCC)[C@@H](NS(=O)(=O)c1ccc(C(F)(F)F)cc1)c1ccccc1`, the composite z-score in assay [1] was 0.001; in assay [6], 0.578; in [7], 0.156; with Torsin-1A (Homo sapiens) [8] it was -0.0214; with Torsin-1A (Homo sapiens) [9] it was -0.0562; in [10] it was 0.108. The composite z-score in assay [12] was determined as 0.379. Further, the z-score in assay [2] is -1.09 (inactive); in assay [3] it was -0.869 (inactive); in assay [4] it was -0.565 (inactive); in assay [5], 1.32 (inactive); in assay [11] it was -2.49 (inactive); in assay [13], 0.669 (inactive). The z-score is 0.546 (inactive) in [14]; 0.248 (inactive) in assay [15]; 0.567 (inactive) in [16]; -0.286 in assay [17]; -0.832 (inactive) in assay [18]; -1.74 (inactive) in [19]. For the same compound, in assay [20], the z-score was found to be 2.42.

The record behind these values is PubChem BioAssay.
